The structures appear in SMILES notation. Several values for one entry are separate records, joined by “and”; a condition that tells them apart may be missing. Equal values may be shown once. Activity calls are given as the source filed them.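 How the source made its calls, unless noted: active means thallium flux through the channel raised or lowered by more than 3 SD from vehicle-only wells, actives on both sides; inactive means the rest.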

By inhibition is commonly meant the relative decrease from the control value, in per cent.

Test [1] is described as follows: Wnt pathway potentiators raising nuclear beta-catenin – imaging, WNT3A-conditioned medium, mouse C2C12, NPC library, primary screen (AID 1117326; in the data active means nuclear beta-catenin stimulation mostly above about 4.2%, no sharp cut-off; inactive means mostly below about 10%). As to conditions: stronger effect = higher value.
Test [2] can be described thus: stimulators of insulin release from INS-1E, primary screen, cell-based, 5 mM glucose, NPC library (AID 1117329;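 active means compound raises insulin release from rat beta cells at 5 mM glucose, no numeric limit stated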). The note with it: rat INS-1E insulin secretion, at 10 µM, stronger effect = higher value.
Test [3] is described as follows: growth inhibition of GSK3B-pretreated HCT116 cells – cell-based, CellTiter-Glo, 0.2 to 20 µM (AID 1117336;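 active means compounds lowering colon cancer cell viability after pretreatment blocking the GSK3B kinase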). As to conditions: HCT116 viability after GSK3B inhibitor, at 20 µM, stronger effect = higher value. (Cellular ATP, detected with luciferase, serves as a proxy for viable cell number.)
A short description of test [4]: inhibition of endothelial tube formation, primary screen, imaging, VEGF stimulated, CD31 staining, tube area, NPC library (AID 1117340;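 active means compound that reduces growth-factor-driven endothelial tube area in a mixed cell culture, no cutoff stated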). As to conditions: VEGF-stimulated ADSC/ECFC co-culture, at 10 µM, stronger effect = higher value.
The nature of test [5]: GLP1 release stimulators, primary, NCI-H716, NPC library (AID 1117341;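 active means compound raises GLP1 secretion from the human gut endocrine cells, with no numeric limit stated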). The note with it: NCI-H716 cells, at 10 µM, stronger effect = higher value.
A short description of test [6]: HCT116 colon cancer cell growth inhibition, primary screen, CellTiter-Glo luminescence, NPC library (AID 1117342;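 active means compounds that lower survival of HCT116 colon cancer cells in the luminescence readout, no numeric limit stated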). The note with it: at 20 µM (top of the series).
The nature of test [7]: reduced SW480 viability measured with CellTiter-Glo, NPC library, primary (AID 1117343;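 active means compounds that lower viability of the colon cancer cells in the luminescence readout, with no numeric limit stated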). The note with it: CellTiter-Glo luminescence; at 20 µM (top of the series).
A short description of test [8]: NPC library primary testing for decreased DLD-1 cell viability via CellTiter-Glo (AID 1117346;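 active means compounds that lower survival of DLD-1 colon cancer cells in the luminescence readout, no cutoff given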). As to conditions: DLD-1 viability, CellTiter-Glo luminescence; at 20 µM (top of the series).
The target in test [9] is 6-phosphogluconate dehydrogenase, decarboxylating (Homo sapiens) (UniProt P52209). Briefly: inhibition of human phosphogluconate dehydrogenase – biochemical, recombinant enzyme, NADPH absorbance, primary screen (AID 1159550;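 active means at least 20% inhibition of 6-phosphogluconate dehydrogenase activity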). As to conditions: recombinant 6PGD, NADPH absorbance 341 nm; at 10 µM; stronger effect = higher value.
Sequence of 6-phosphogluconate dehydrogenase, decarboxylating (Homo sapiens) (P52209 whole entry, looked up): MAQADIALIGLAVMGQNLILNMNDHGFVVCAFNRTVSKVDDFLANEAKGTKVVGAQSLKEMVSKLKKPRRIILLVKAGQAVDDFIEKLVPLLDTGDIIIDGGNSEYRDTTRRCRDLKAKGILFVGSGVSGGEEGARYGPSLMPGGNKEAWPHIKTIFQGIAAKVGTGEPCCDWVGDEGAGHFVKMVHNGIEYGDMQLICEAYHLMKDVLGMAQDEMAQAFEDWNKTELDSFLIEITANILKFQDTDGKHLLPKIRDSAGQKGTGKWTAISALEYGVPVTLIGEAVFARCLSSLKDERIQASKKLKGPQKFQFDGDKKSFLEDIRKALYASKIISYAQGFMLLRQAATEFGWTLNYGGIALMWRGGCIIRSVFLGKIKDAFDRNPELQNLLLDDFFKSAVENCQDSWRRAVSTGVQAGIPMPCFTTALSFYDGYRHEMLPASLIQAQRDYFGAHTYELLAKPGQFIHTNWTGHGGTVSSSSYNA
The nature of test [10]: modulation of C. elegans fzo-1 (AID 1259413; call rule not given here;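 further: fzo-1 mutant C. elegans worms in liquid wells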). As to conditions: C. elegans fzo-1 modulator screen, mean read-out; stronger effect = higher value.
Test [11] in a line: EMT-state selective cytotoxicity in co-culture – imaging, PC-3E GFP, TEM4-18 mCherry, primary screen (AID 1345086;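 active means compounds killing one labelled cell type while sparing the other, by normalised counts and ratio limits, not self-fluorescent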;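 on all read-outs here: cells exposed to compound for 72 h before imaging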;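 on red/green cell ratio (normalised): normalised mesenchymal count divided by normalised epithelial count so high means epithelial killing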). As to conditions: PC-3E GFP / TEM4-18 mCherry co-culture, imaging cell counts, at 1 µM; for red/green cell ratio (normalised): actives lie on both sides, counts scaled to control wells, 1 = unselective.
Test [12] can be described thus: MELAS cybrid and Rieske KO viability enhancers – cell-based, MELAS cybrids, Rieske KO mouse fibroblasts, CellTiter-Glo, primary screen (AID 1508586;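 active means mean z-score across replicates of 1.96 or higher in either the MELAS or the Rieske mutant cell line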;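 further: z relative to plate mean and SD of compound and empty wells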). As to conditions: low glucose.
In test [13] the target is NAD(+) hydrolase SARM1 (Homo sapiens) (UniProt Q6SZW1). Briefly: blocking NAD cleavage by SARM1 SAM-TIR – cell lysate, NAD-Glo luminescence (AID 1508614;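 active means compound whose remaining NAD level is above about 45 nM, limit read from the data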). As to conditions: SAM-TIR HEK293T lysate NADase, at 1 µM, stronger effect = higher value.
Sequence of NAD(+) hydrolase SARM1 (Homo sapiens) (Q6SZW1 whole entry, looked up, the tested form may be a part): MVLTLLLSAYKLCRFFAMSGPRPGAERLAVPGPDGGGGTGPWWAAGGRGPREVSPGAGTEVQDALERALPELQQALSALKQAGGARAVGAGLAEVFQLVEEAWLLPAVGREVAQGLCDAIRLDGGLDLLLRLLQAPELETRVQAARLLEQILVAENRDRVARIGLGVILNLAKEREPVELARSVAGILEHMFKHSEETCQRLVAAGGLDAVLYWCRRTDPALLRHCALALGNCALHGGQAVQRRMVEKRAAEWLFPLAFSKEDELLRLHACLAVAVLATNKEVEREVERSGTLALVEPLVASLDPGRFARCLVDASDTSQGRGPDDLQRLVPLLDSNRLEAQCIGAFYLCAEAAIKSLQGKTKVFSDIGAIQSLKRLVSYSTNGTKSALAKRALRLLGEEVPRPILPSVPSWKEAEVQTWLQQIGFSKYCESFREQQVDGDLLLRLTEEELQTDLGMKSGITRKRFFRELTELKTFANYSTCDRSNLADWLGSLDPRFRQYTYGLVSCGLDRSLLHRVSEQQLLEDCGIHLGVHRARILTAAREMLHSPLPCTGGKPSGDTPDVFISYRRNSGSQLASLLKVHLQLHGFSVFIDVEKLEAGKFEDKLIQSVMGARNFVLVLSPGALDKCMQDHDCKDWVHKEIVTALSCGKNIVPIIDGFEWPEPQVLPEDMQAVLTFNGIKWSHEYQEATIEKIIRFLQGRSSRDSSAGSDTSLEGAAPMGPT
Test [14] has as its target Mitogen-activated protein kinase 7 (Homo sapiens) (UniProt Q13164). As to the kind of experiment: Gal4-ERK5 driven luciferase induction – cell-based, HTS, primary screen (AID 1508626;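 active means luciferase signal above three times the same-plate solvent-only control wells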;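 further: luciferase driven by Gal4-ERK5 fusion binding five Gal4 sites before minimal TATA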). The note with it: HeLa Gal4-ERK5 transactivation, 18 h, at 5 µM, stronger effect = higher value.
For another test, the system named is F380Y. As to the kind of experiment: BK channel mutant inhibitors and activators – cell-based, U2OS BacMam, thallium flux, beta subunits, selectivity assay, profiling panel (AID 1259406).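 Further: initial slope of Thallos dye fluorescence rise after thallium is added; log ratio against the mean of 0.3% DMSO vehicle wells on the same plate.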 The note with it: U2OS BacMam BK variants, at 30 µM.
For a further test, the system named is F380Y/beta1. The description is as above. The note with it: U2OS BacMam BK variants, at 30 µM.
A further test has as its system F380Y/beta2Delta. Described as above. As to conditions: U2OS BacMam BK variants, at 30 µM.
A further test deals with F380Y/beta4. The test is described as above. The note with it: U2OS BacMam BK variants, at 30 µM.
Test [15] deals with Calcium-activated potassium channel subunit alpha-1 (Homo sapiens) + Leucine-rich repeat-containing protein 26 (Homo sapiens) (UniProt Q12791+Q2I0M4). Described as above. As to conditions: U2OS BacMam BK variants, F380Y/Slo1WT/gamma1, at 30 µM.
Sequence of Calcium-activated potassium channel subunit alpha-1 (Homo sapiens) + Leucine-rich repeat-containing protein 26 (Homo sapiens) (Q2I0M4 whole entry, looked up, one chain of several): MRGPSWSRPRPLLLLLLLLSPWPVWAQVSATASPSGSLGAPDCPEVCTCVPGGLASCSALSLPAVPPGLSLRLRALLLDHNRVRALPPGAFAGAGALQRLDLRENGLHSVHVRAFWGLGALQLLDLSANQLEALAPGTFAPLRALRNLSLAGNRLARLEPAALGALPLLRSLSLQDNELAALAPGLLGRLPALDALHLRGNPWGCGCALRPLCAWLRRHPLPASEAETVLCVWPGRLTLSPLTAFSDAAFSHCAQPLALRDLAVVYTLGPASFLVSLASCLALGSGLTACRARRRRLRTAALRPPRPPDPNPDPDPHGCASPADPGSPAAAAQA
Where [16] appears, read: measured here: epithelial PC-3E GFP cell survival.
[17] abbreviates: measured here: mesenchymal TEM4-18 mCherry cell survival.
Where [18] appears, read: MELAS cybrid survival, CellTiter-Glo 48 h, stronger effect = higher value.
The mark [19] stands for this setting: Rieske KO mouse fibroblast survival, CellTiter-Glo 72 h.

Sequence of Mitogen-activated protein kinase 7 (Homo sapiens) (Q13164 whole entry, looked up, the tested form may be a part): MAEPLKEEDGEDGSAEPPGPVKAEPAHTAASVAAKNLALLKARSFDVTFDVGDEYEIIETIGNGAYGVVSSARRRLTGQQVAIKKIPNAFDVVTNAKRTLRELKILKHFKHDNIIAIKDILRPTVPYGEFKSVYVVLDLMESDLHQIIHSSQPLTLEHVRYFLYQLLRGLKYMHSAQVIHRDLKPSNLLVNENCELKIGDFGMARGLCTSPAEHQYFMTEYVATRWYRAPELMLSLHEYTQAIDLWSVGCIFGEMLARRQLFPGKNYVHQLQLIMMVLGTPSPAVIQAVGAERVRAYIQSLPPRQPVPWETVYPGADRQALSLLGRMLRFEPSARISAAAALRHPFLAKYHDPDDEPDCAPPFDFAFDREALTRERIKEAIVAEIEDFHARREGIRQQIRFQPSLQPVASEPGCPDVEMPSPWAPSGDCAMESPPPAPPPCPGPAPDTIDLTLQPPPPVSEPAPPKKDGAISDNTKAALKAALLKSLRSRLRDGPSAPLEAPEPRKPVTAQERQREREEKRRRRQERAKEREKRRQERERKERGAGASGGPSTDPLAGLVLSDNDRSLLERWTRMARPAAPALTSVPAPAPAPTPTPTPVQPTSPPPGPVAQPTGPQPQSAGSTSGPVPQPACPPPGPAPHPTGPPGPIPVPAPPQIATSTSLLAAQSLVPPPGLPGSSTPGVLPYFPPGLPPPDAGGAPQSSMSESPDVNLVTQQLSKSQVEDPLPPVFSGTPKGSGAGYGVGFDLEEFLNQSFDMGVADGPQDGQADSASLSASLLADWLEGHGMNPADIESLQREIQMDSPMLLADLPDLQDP

For the compound `COc1c(N2CCNC(C)C2)c(F)cc2c(=O)c(C(=O)O)cn(C3CC3)c12` (configuration not stated), the nuclear beta-catenin stimulation in test [1] (at 10 µM) is 0.7% (inactive); in [1] (stimulation, at 2 µM), 2.5%. Moreover, the insulin secretion stimulation in test [2] is -1.15% (inactive). For the same compound, the viability decrease in test [3] is 6.2% (inactive). The tube area decrease in test [4] was -12.3% (inactive). For the same compound, the GLP1 secretion stimulation in test [5] was -2.4% (inactive). The inhibition of viability in [6] is 25.9% (inactive). Also, the viability decrease (inhibition) is -16.2% (inactive) in test [7] and -9.8% (inactive) in [8]. Moreover, the inhibition in test [9] was -4.88% (inactive). Further, in [10], the mean signal is 254 (inactive). In addition, the red/green cell ratio (normalised) in [11] was 0.98 (inactive) and 0.92 (inactive). Besides, the normalised cell number in test [11] (setting [16]) was 1.12 and 1.14; in test [11] (setting [17]), 1.11 and 1.05. The z-score was 0.506 (inactive) and 0.393 (inactive) in [12] (setting [18]); -0.687 and -0.598 in test [12] (setting [19]). In addition, the remaining NAD in [13] was 10 nM (inactive). The luciferase signal in test [14] is 72 AU (inactive). Also, the log fold change Tl+ flux in the test on F380Y was -0.00177 (inactive); in the test on F380Y/beta1, -0.0535 (inactive); in the test with F380Y/beta2Delta it was -0.045 (inactive); in the test with F380Y/beta4, -0.0127 (inactive); in [15], 0.0449 (inactive).
Regarding `CS(=O)(=O)OCCCCOS(C)(=O)=O`, the nuclear beta-catenin stimulation in test [1] (at 10 µM) was 1.2% (inactive); in test [1] (stimulation, at 2 µM), 0.6%. Further, the insulin secretion stimulation in test [2] is 0.2% (inactive). Further, the viability decrease in test [3] was 3.6% (inactive). The tube area decrease in [4] is 32.5% (inactive). Also, the GLP1 secretion stimulation in test [5] is -1.7% (inactive). Further, the inhibition of viability in [6] was -1.23% (inactive). The results for the viability decrease (inhibition) in [7] and in [8] were 31.8% (inactive) and -11% (inactive), respectively. For the same compound, in [9], the inhibition is 1.77% (inactive). The mean signal in test [10] is 241 (inactive). Also, the red/green cell ratio (normalised) in [11] was 1.02 (inactive). Also, the normalised cell number in test [11] (setting [16]) was 1.16; in test [11] (setting [17]), 1.19. The z-score is -0.182 (inactive) and -0.283 (inactive) in test [12] (setting [18]); -0.743 and -0.155 in test [12] (setting [19]). Besides, the remaining NAD in [13] was 10 nM (inactive). Besides, the luciferase signal in test [14] is 52 AU (inactive). The log fold change Tl+ flux with F380Y was -0.0118 (inactive); in the test with F380Y/beta1, 0.0504 (inactive); in the test on F380Y/beta2Delta, 0.00156 (inactive); in the test with F380Y/beta4, 0.00072 (inactive); in test [15] it was -0.0136 (inactive).
Consider `COc1ccccc1OCCNCC(O)COc1cccc2[nH]c3ccccc3c12` (configuration not stated), for which the nuclear beta-catenin stimulation in test [1] (at 10 µM) is 10.7% (inactive); in test [1] (stimulation, at 2 µM), 2%. In [2], the insulin secretion stimulation was 1.9% (inactive). Moreover, the viability decrease in [3] is 7.2% (inactive). Also, the tube area decrease in test [4] was 60.9% (active). Besides, the GLP1 secretion stimulation in [5] is 11.2% (inactive). For the same compound, the inhibition of viability in [6] was 83.7% (active). The values for the viability decrease (inhibition) in test [7] and in [8] were 112% (active) and 90.5% (active), respectively. Also, in test [9], the inhibition was 6.21% (inactive). Moreover, in [10], the mean signal was 201 (inactive). In addition, the red/green cell ratio (normalised) in test [11] was 1.11 (inactive) and 0.93 (inactive). Moreover, the normalised cell number is 1.02 and 1.07 in [11] (setting [16]); 1.13 and 1 in test [11] (setting [17]). For the same compound, the z-score was -0.281 (inactive) and 0.201 (inactive) and -0.32 (inactive) in test [12] (setting [18]); -0.463 and 1.15 and -0.0666 in test [12] (setting [19]). The remaining NAD in [13] is 14 nM (inactive) and 10 nM (inactive). Also, in [14], the luciferase signal is 340 AU (inactive). In addition, the log fold change Tl+ flux with F380Y was -0.0291 (inactive); with F380Y/beta1, 0.26 (active); in the test with F380Y/beta2Delta it was -0.29 (active); in the test on F380Y/beta4, 0.358 (active); in test [15], 0.204 (active).
Regarding `N[C@@H](Cc1cc(I)c(Oc2cc(I)c(O)c(I)c2)c(I)c1)C(=O)O`, the nuclear beta-catenin stimulation is -0.2% (inactive) in test [1] (at 10 µM) and -1.8% in test [1] (stimulation, at 2 µM). Besides, the insulin secretion stimulation in test [2] was 1.4% (inactive). Besides, the viability decrease in test [3] is 24.1% (inactive). Also, in test [4], the tube area decrease is 5.6% (inactive). Moreover, the GLP1 secretion stimulation in test [5] was 0.1% (inactive). In addition, the inhibition of viability in [6] is 36.7% (inactive). In addition, the viability decrease (inhibition) in test [7] was 26% (inactive); in [8], -2% (inactive). The inhibition in test [9] was 12.1% (inactive). Moreover, the mean signal in test [10] was 252 (inactive). The red/green cell ratio (normalised) in [11] was 1.06 (inactive). Also, the normalised cell number came to 0.96 in test [11] (setting [16]) and 1.02 in [11] (setting [17]). Moreover, the z-score in [12] (setting [18]) was -0.661 (inactive) and -0.549 (inactive); in [12] (setting [19]), -0.144 and -1.61. Further, the remaining NAD in test [13] is 10 nM (inactive). Further, the luciferase signal in test [14] is 112 AU (inactive). Besides, the log fold change Tl+ flux in the test on F380Y was -0.00167 (inactive); with F380Y/beta1, 0.13 (active); in the test with F380Y/beta2Delta, 0.163 (active); in the test with F380Y/beta4 it was 0.107 (active); in test [15], 0.0246 (inactive).

The record behind these values is PubChem BioAssay.
